High-throughput results deposited in PubChem by National Center for Advancing Translational Sciences (NCATS).
LDHA block – inhibitors of human lactate dehydrogenase A | P00338 | purified LDHA, NADH/diaphorase-resazurin fluorescence; hits give low values | activity change, % (values are at about 110 or 230 µM) | 480,000 compounds, 0.15% hits | AID 1347041; in the data active = activity change below about -30%; inconclusive = mostly about -25% to -30%;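 also: plate controls were DMSO wells for no effect and wells without enzyme for full effect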
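Human LDH5 (2 nM) was incubated with 0.06 mM NADH and 0.2 mM pyruvate for 5 min at room temperature in Tris pH 7.4. Remaining NADH was coupled through diaphorase/resazurin, and resorufin fluorescence was read at 0 and 20 min.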
DT40 TDP1 CPT – DT40-hTDP1 cell growth loss with CPT; chicken DT40 Tdp1-/-;hTDP1 cells + 20 nM CPT, ATP luminescence, 48 h; 420,000 compounds, 12% hits; Potency, µM (titrated, usually from 46.2 µM), for inactives: at the highest dose activity change, negative = growth inhibition, hits mostly inhibitors; also: potency is read from the fitted curve at half-maximal effect; nearly all actives have a fitted effect of over 55% in size
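Cell growth measured by CellTiter-Glo luminescence after a minimum 48 h, 37 C compound exposure with 20 nM CPT in Tdp1-knockout DT40 cells stably expressing hTDP1, seeded 400/well; qHTS titration format.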
TDP1 cell noCPT – qHTS for Inhibitors of human tyrosyl-DNA phosphodiesterase 1 (TDP1): qHTS in cells in absence of CPT; DT40 Tdp1-/- hTDP1 cells, no CPT, ATP luminescence, 48 h; Potency, µM (series often up to 46.2 µM), for inactives: at the highest dose activity change, negative = growth inhibition, most hits filed as inhibitors; 420,000 compounds, 15% hits; AID 686978, 2013; also: potency is read from the fitted curve at half-maximal effect; nearly all actives have a fitted effect of over 55% in size
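DT40 Tdp1-/-;hTDP1 cells, no CPT (DMSO vehicle only), 400 cells/well; compounds pin-transferred; ≥48 hr, 37 °C; CellTiter-Glo 30 min RT dark, luminescence read.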
RORgamma inh – inhibitors of mouse ROR gamma transcriptional activity. P51450. Drosophila S2 Gal4-RORgamma UAS-luciferase reporter, 20 h. Potency, µM (highest dose often 53.6 µM), for the others: at the highest dose activity change, negative = inhibition, actives largely listed as inhibitors. 310,000 compounds, 5.4% hits; also: potency is read from the fitted curve at half-maximal effect; nearly all actives have a fitted effect of over 60% in size
Target sequence (P51450 whole entry, looked up, the tested form may be a part): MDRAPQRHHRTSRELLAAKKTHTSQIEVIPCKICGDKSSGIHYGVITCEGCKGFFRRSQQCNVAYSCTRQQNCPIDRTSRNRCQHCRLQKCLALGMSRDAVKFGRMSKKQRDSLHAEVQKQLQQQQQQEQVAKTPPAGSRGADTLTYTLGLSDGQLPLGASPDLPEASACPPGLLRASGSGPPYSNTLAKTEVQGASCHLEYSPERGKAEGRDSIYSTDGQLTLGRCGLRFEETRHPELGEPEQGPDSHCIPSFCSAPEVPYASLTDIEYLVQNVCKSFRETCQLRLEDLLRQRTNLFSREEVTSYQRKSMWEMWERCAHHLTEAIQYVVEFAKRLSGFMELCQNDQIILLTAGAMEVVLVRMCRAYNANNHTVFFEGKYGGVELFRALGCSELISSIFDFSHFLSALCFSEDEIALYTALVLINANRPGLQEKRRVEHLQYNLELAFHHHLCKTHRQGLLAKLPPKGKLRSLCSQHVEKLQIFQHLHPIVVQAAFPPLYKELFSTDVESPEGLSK
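Read-out: Photinus luciferase luminescence; inhibitors lower reporter signal. Insect Schneider cells with Gal4-ROR gamma fusion under metallothionein promoter, UAS reporter; 700 uM final copper sulfate induction, 20 hr, ambient temperature.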
VP16 counter – counter-screen for ROR gamma inhibitors: Gal4-VP16 reporter; Drosophila S2 Gal4-VP16 UAS-luciferase, luminescence, 20 h; Potency, µM (titrated, usually from 53.6 µM), for the others: at the top dose activity, negative = inhibition, hits mostly inhibitors; 310,000 compounds, 3.5% hits; AID 2546;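 also: Gal4-VP16 expression switched on by copper sulfate through the metallothionein promoter; potency is read from the fitted curve at half-maximal effect; nearly all actives have a fitted effect of over 50% in size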
IL-1B inflam inh – inflammasome signaling inhibition, IL-1 beta readout; THP-1 LPS/ATP IL-1B secretion, AlphaLISA, 16 h; hits give low values; activity change, % at 57.5 µM; 360,000 compounds, 4.7% hits; in the data active = activity change below about -50%; inconclusive = mostly about -30% to -49%
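Secreted IL-1B measured by AlphaLISA bead assay after 16 h compound exposure of THP-1 cells; compounds (final up to 57.5 uM) added 1 h before LPS (250 ng/mL) and ATP (1.25 mM) stimulation; lower signal means less secretion.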
The depositor's hits bear a star; [ ] = dose if it differs, or a comment. Only some compounds are listed: those with a hit (about 18% of all), similar ones and a draw of the others. Unless noted, calls follow the shape of the dose curve; as a rule, active = well fitted curve in the direction sought with a large enough effect; inconclusive = small, poorly fitted or top-dose-only effect, or another doubt; inactive = no such curve, though single readings can be large; an effect the other way counts as inactive or inconclusive. Unless noted, % is scaled to controls: 0 for no effect and ±100 for the full control effect.

What do the screens show for `Cc1ccc(C2SCC(=O)Nc3c2c(C)nn3-c2ccccc2)cc1` (stereo unspecified)?
LDHA block: 1

Results for CNC(=O)OCC[N+](C)(C)C ?
DT40 TDP1 CPT: 5%; TDP1 cell noCPT: -19%; RORgamma inh: -1%; VP16 counter: 2%

How did CSC(C)C(=O)NC(C)Cc1ccc(Br)cc1 (stereo unspecified) do in these assays?
LDHA block: -1

Results for O=C1C=CC(=O)c2c(O)cccc21 ?
DT40 TDP1 CPT: inconclusive; TDP1 cell noCPT: inconclusive; RORgamma inh: inconclusive; VP16 counter: -13%

How did CC(C)c1ccc(Cc2cnc(NC(=O)c3ccc4c(c3)CC(c3ccccc3)OC4=O)s2)cc1 (stereo unspecified) do in these assays?
LDHA block: -20; DT40 TDP1 CPT: 23µM*; TDP1 cell noCPT: 18µM*

What do the screens show for `Cc1c(I)c(=O)n(-c2ccccc2)n1C`?
DT40 TDP1 CPT: inconclusive; TDP1 cell noCPT: inconclusive; RORgamma inh: 1%; VP16 counter: -9%

What do the screens show for `C[C@@H]1CCC2[C@H](C)C(=O)O[C@@H]3O[C@]4(C)CCC1C23OO4` (stereo partly specified)?
LDHA block: 7

What do the screens show for `Cc1ccc2[nH]c(C)c(C(O)CN3CCC(C)CC3)c2c1` (stereo unspecified)?
LDHA block: 6

Results for Cc1cccn2c(=O)c3c(nc12)N1CCC(Cc2ccccc2)CC1C1(C3)C(=O)N(C)C(=O)N(C)C1=O (stereo unspecified) ?
LDHA block: 0; DT40 TDP1 CPT: 18µM*; TDP1 cell noCPT: inconclusive; RORgamma inh: -5%; VP16 counter: 6%; IL-1B inflam inh: -20

How did O=C(CSC(c1ccccc1)c1ccc(Cl)cc1)NCc1cccs1 (stereo unspecified) do in these assays?
LDHA block: 10

How did COC(=O)C1=C(c2ccccc2OCc2ccccc2)C[C@@H]2CC[C@H]1N2C(=O)NCc1ccc([N+](=O)[O-])cc1 do in these assays?
LDHA block: 1; DT40 TDP1 CPT: 23µM*; TDP1 cell noCPT: inconclusive; IL-1B inflam inh: -53*

How did C[C@H]1CNC(=O)c2c(C(=O)N3CCN(C(=O)OC(C)(C)C)CC3)ncn21 do in these assays?
LDHA block: -3; DT40 TDP1 CPT: 26µM*; TDP1 cell noCPT: inconclusive; IL-1B inflam inh: -27

How did CN(CC(=O)Nc1ccc(N2CCOCC2)cc1)CC(=O)Nc1cccc(C#N)c1 do in these assays?
LDHA block: 0; DT40 TDP1 CPT: -2%; TDP1 cell noCPT: -10%; RORgamma inh: 16%; VP16 counter: inconclusive; IL-1B inflam inh: 0

Results for Cc1cc(/C=C2\C(=O)NC(=O)N(c3ccc(Br)cc3)C2=O)c(C)n1-c1cc(C(=O)O)cc(C(=O)O)c1 ?
LDHA block: -3; DT40 TDP1 CPT: -12%; TDP1 cell noCPT: -30%; RORgamma inh: -9%; VP16 counter: -9%; IL-1B inflam inh: inconclusive

What do the screens show for `CN1C(=O)C(=Cc2ccccc2OCc2ccc(C(=O)O)cc2)C(=O)N(C)C1=O`?
LDHA block: -35*; DT40 TDP1 CPT: 8%; TDP1 cell noCPT: 0%; RORgamma inh: 43%; VP16 counter: 18%; IL-1B inflam inh: 5

How did COc1cc2c(c(OC)c1OC)-c1ccc(C(=O)O)cc1[C@@H](NC(C)=O)CC2 do in these assays?
LDHA block: -1

Results for COC(=O)C1=C(c2ccc(-c3ccccc3)c(F)c2)C[C@@H]2CC[C@H]1N2C(=O)NCCc1ccccc1 ?
LDHA block: -2; DT40 TDP1 CPT: inconclusive; TDP1 cell noCPT: 16µM*; IL-1B inflam inh: -10

How did CCN1CC2(OC(=O)c3ccccc3NC(C)=O)CCC(OC)[C@]34C1[C@H](CC23)[C@@]1(O)C[C@H](OC)[C@H]2CC4C1(O)[C@H]2OC (stereo partly specified) do in these assays?
RORgamma inh: 11%; VP16 counter: 0%

How did Cc1cc(NC(=O)CCl)nn1C do in these assays?
LDHA block: -2; DT40 TDP1 CPT: 23µM*; TDP1 cell noCPT: 15µM*; RORgamma inh: -11%; VP16 counter: inconclusive; IL-1B inflam inh: -101*

Results for CCN1C(=O)c2ccccc2Sc2ccc(NC(=O)Nc3ccc(Br)c(C)c3)cc21 ?
LDHA block: -4; DT40 TDP1 CPT: inconclusive; TDP1 cell noCPT: inconclusive

What do the screens show for `COc1ccc(/C=C/C=C2C(=O)NC(=S)NC2=O)cc1`?
LDHA block: 0; DT40 TDP1 CPT: 3.3µM*; TDP1 cell noCPT: 3.3µM*; IL-1B inflam inh: inconclusive

Results for Cn1c(O)c(C(=NCCN2CCCCC2)c2ccccc2Cl)c(=O)n(C)c1=O ?
LDHA block: -7; DT40 TDP1 CPT: inconclusive; TDP1 cell noCPT: -26%; RORgamma inh: 0%; VP16 counter: -14%; IL-1B inflam inh: 2

Results for CCC(=O)N1CC(=O)Nc2ccc(C)cc2C1c1ccc(F)cc1 (stereo unspecified) ?
LDHA block: 5; DT40 TDP1 CPT: 3.7µM*; TDP1 cell noCPT: 9.2µM*

Results for CCCSP(=S)(OCC)Oc1ccc(Cl)cc1Cl (stereo unspecified) ?
RORgamma inh: 8%; VP16 counter: 1%

How did Cc1nn(Cc2ccccc2)c(C)c1C=C1C(=O)NC(=O)NC1=O do in these assays?
LDHA block: -1; DT40 TDP1 CPT: 7%; TDP1 cell noCPT: -2%; RORgamma inh: -15%; VP16 counter: -11%; IL-1B inflam inh: -106*

How did CCC(CC)NCc1c[nH]c2ccccc12 do in these assays?
LDHA block: -5; DT40 TDP1 CPT: 4.1µM*; TDP1 cell noCPT: 3.7µM*; RORgamma inh: -7%; VP16 counter: -12%; IL-1B inflam inh: 4

Results for COC(=O)C1=C(c2ccc(OCc3ccccc3)cc2)C[C@@H]2CC[C@H]1N2C(=O)NCCCCc1ccccc1 ?
LDHA block: -9; DT40 TDP1 CPT: inconclusive; TDP1 cell noCPT: 18µM*; IL-1B inflam inh: -25
